Potency and affinity values are given separately. Activity calls are given as the source filed them. No rule for the calls is given here.
Molecular target: KSHV LANA C-terminal domain (residues 932-1162) binding to LBS DNA (UniProt O40947)
Assay: KSHV LANA DNA-binding disruption – biochemical, fluorescence polarization, cherry-picked samples, dose response (AID 504725)
Conditions: MBP-C-LANA / FAM-LBS DNA fluorescence polarization, percent change from plate compound-well median; series mostly up to 35 µM

outcome, inactive:
COc1ccccc1C(=O)NCC(=O)OCC(=O)N(CC(C)C)c1c(N)n(Cc2ccccc2)c(=O)[nH]c1=O, Cc1ccc(C)c(OCC(=O)N(Cc2nnc(-c3ccccc3Cl)o2)C2CC2)c1, O=C(O)C1C2C=CC(CC2)C1C(=O)O (stereo not drawn), COc1ccc(NS(=O)(=O)c2ccc(C)c(C(=O)N(C)Cc3ccc(OC)cc3OC)c2)cc1, CCN(Cc1ccccc1)S(=O)(=O)c1cc2[nH]c(=O)c(=O)[nH]c2cc1C, CC(C)Cn1c(N)c(C(=O)CSc2nnc(-c3ccco3)n2C)c(=O)n(C)c1=O, C=CCN1C(=O)/C(=c2\sc3nc(=O)c(Cc4ccccc4Cl)nn3c2=O)c2ccccc21, COc1ccc(-c2cc(C(=O)N(C)CCc3ccc(OC)c(OC)c3)c3ccccc3n2)cc1, Cn1c(=O)c2c(nc(SCC(=O)NCc3ccc4c(c3)OCO4)n2Cc2ccc(Cl)cc2)n(C)c1=O, CN(C)CCCNC(=O)c1ccccc1Oc1ccccc1, Nc1ccc2c(O)cc(S(=O)(=O)O)cc2c1, COc1ccc(C(=O)c2ccsc2N)cc1, CS(=O)(=O)c1cccc(C(=O)Oc2ccccc2)c1, Cc1ccc2cccc(OCC(=O)NCCC3=CCCCC3)c2n1, Cc1c(C#N)c(=O)c(-[n+]2ccccc2)c([S-])n1-c1ccc(Cl)cc1, COc1cc(SC)ccc1C(=O)Nc1nc(C)cs1, O=C(CN1CCN(C(=O)CNC(=O)c2ccc3c(c2)OCO3)CC1)Nc1ccc(F)cc1, CCc1ccc(N2CC(C(=O)OCC(=O)N(CC)c3c(N)n(Cc4ccccc4)c(=O)[nH]c3=O)CC2=O)cc1 (stereo not drawn), Cc1ccc(N=Nc2c(O)[nH]c3ccc(F)cc23)cc1, CCN(C(=O)COC(=O)CCCOc1ccc(Cl)cc1C)c1c(N)n(Cc2ccccc2)c(=O)[nH]c1=O, O=C(CN1CC[C@@]2(O)CCCC[C@H]2[C@@H]1c1ccc(F)cc1)NCc1ccco1, CC(C(=O)Nc1ccccc1)N1C(=O)c2ccccc2C1=O (stereo not drawn), O=C(c1cccc(S(=O)(=O)NCc2ccccc2)c1)N1CCN(c2ccccc2Cl)CC1, Cc1nnc2sc(-c3csc4c3CCCC4)nn12, COC(=O)C1CCN(C(=O)COC(=O)Cc2c[nH]c3ccccc23)CC1, COc1cc2c(cc1OC)CN(C(=O)c1ccc(S(=O)(=O)N3CCCC3)cc1)CC2, CN(c1ccccc1)S(=O)(=O)c1cccc(NS(=O)(=O)c2cccc(C(=O)O)c2)c1, Cc1noc(C)c1-c1nc(CSc2ccccc2)no1, COc1ccccc1CNC(=O)C(=O)NCC1CCCN1S(=O)(=O)c1cccs1 (stereo not drawn), Nc1nnc(CC(=O)N/N=C/c2cc([N+](=O)[O-])cc(Br)c2O)s1, COC(=O)C1=C(N)OC2=C(C(=O)CCC2)C1c1cccs1 (stereo not drawn), Cc1cc(NC(=O)CSc2nnc(COc3cccc(C)c3C)n2C)no1, N=C1/C(=C\c2ccc(Br)o2)C(=O)N=C2SC(CC(=O)N3CCOCC3)=NN12, CCN(C(=O)c1cccc(S(=O)(=O)N2CCc3ccccc32)c1)C1CCS(=O)(=O)C1 (stereo not drawn), CC(=O)OCCCn1c(C)[n+](C)c2cc(Cl)c(Cl)cc21, COc1ccc(Cl)cc1C(=O)NNC(=O)c1cc2ccccc2o1, Cc1ccc(/C=C/S(=O)(=O)N2CCC(C(=O)O)CC2)cc1, O=C(O)C1(c2ccccc2)CCN(S(=O)(=O)c2ccc(Cl)s2)CC1

From PubChem BioAssay AID504725 (Broad Institute, 2011)
